Experimental findings from PubChem BioAssay AID2732 (Emory University Molecular Libraries Screening Center, 2010) are described below.

Several values for one entry are separate records, joined by “and”; a condition that tells them apart may be missing. Equal values may be shown once. Among all 220,000 compounds or so, about 8,200 (3.7%) were called active. The full list was thinned out, with actives kept by preference. A number with no mark means an inactive call.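 The calls were made as follows: active = compounds that reduced the stress-induced luciferase reporter signal by more than about 70% of percent inhibition (limit read from the data); inactive = the rest.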

The nature of the assay: inhibitors of CHOP promoter induction, primary screen, cell-based, unfolded protein response, luciferase reporter (AID 2732).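 Also: 0% = tunicamycin plus vehicle and 100% = wells without tunicamycin.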 The conditions noted are these: CHO-K1 CHOP-promoter luciferase, tunicamycin-induced, 15-18 h; at 10 µM; hits give high values. In general terms: A reporter such as luciferase makes a cellular process visible.
For the compound `Cc1noc(C)c1/C=N/Nc1ccc2ccccc2n1`, the inhibition (usually the relative decrease from the control value, in per cent) was 16.5%. In the case of `COc1cc2[nH]c(=S)n(Cc3ccc(C)o3)c(=O)c2cc1OC` it was 7.74%; in that of `Fc1ccccc1/C=N/n1c(-c2cccnc2)n[nH]c1=S`, 6.74%. Consider `O=C(Nc1ccc(Cl)cc1)/C(=C1\CCCN1)[N+](=O)[O-]`, for which the inhibition was -6.93%. `CNC(=S)NNC(=O)c1ccc(N(C)C)cc1`: the inhibition was -5.96%.

As for `CCOC(=O)C1=C(C)NC(C)=C(C(=O)OCC)C1c1ccccn1`, the inhibition is -2.49%.

In the case of `N#CCc1ccc(OC(=O)c2cccnc2)cc1`, the inhibition was 12.3%. As for `Cc1ccc(-c2cn3cc([N+](=O)[O-])ccc3n2)cc1`, the inhibition is 54.5%.

`O=c1ccnc(Nc2ccc(Cl)cc2)[nH]1`: the inhibition is -1.5%. In the case of `CC1(C)C2CCC1(C)C(OC(=O)CCn1ccnc1)C2` (configuration not stated), the inhibition was 4.53%. On to `CCOC(=O)c1ccc(NC(=O)c2nc[nH]c2C(=O)NCc2ccccc2)cc1`, for which the inhibition is 94.5% (active). On to `COc1ccc(NC(=S)Nc2ccccc2Cl)cn1`, for which the inhibition is 1.96%. With `Cc1noc(C)c1S(=O)(=O)N1CCCC(C(=O)Nc2nccs2)C1` (configuration not stated), the inhibition is 11.8%.

Consider `O=C(NC1CC1)C1=C[C@H](c2c[nH]c3ccccc23)C[C@H](OCc2ccc(CO)cc2)O1`, for which the inhibition is 0.14%. In the case of `CCc1ccccc1N1CN(Cc2ccco2)CNC1=S` it was -7.09%; in that of `O=S(=O)(c1ccc2c(c1)OCCO2)N1CCc2ccccc21`, 32.4%; in that of `COc1ccc(CCn2c(NN=C3CCCC3)nc3c2c(=O)[nH]c(=O)n3C)cc1`, -6.27%. As for `Cc1ccccc1Cn1c2ccccc2c2cnn(CC(=O)NCc3ccco3)c(=O)c21`, the figure is 90.4% (active); as for `O=c1c2ccccc2c(-c2ccccc2)nn1-c1ccccn1`, 38.6%; as for `CCCC(=O)Nc1ccc2c(c1)nc(CCNC(=O)c1ccco1)n2C`, -14.7%. As for `Cc1cc(=O)oc2c(C(=O)c3ccccc3)c(OCC(N)=O)ccc12`, the figure is 6.93%; as for `CCSc1nc(C)nc2c1oc1ccccc12`, 97.9% (active). As for `CCOc1ccccc1N1CN(Cc2ccccc2)CNC1=S`, the inhibition was 3.01%.

Regarding `COC(=O)c1sc(C(F)(F)F)c(-c2ccccc2)c1S(=O)(=O)N(C)C`, the inhibition was 21.3%.

As for `CCC(=O)/C(=C(/O)c1ccccc1)c1nc2ccccc2[nH]1`, the inhibition was -37.6%. Regarding `CC1(C)C=C2[C@H]3CC[C@@H]4[C@@]5(C)CCC(=O)C(C)(C)[C@@H]5CC[C@@]4(C)[C@]3(C)CC[C@@]2(C(=O)O)CC1`, the inhibition is 95% (active). In the case of `CCOC(=O)c1c(NC(=S)Nc2ccccc2C)sc2c1CCC2` it was 34.1%; in that of `OCC1(Cc2ccccc2C(F)(F)F)CCN(Cc2ccncc2)CC1`, 1.13%; in that of `c1ccc(CCN2CN=C(Nc3nc4ccccc4o3)NC2)cc1`, 94.3% (active). In the case of `COc1ccccc1CNC(=O)Cn1c(=O)oc2cc(Cl)ccc21` it was 4.18%.

As for `CCCCc1nc(NCCN)c(C#N)c2c1CSC(C)(C)C2`, the inhibition was 101% (active).

With `Cn1c2ccccc2c(=O)c2c(=O)n(Cc3ccco3)c(COc3ccccc3)nc21`, the inhibition was -34.3%.

For the compound `CC(C)OP(=O)(OC(C)C)C(Nc1ccccc1)c1cccc([N+](=O)[O-])c1` (configuration not stated), the inhibition is -8.06%.

Regarding `O=C(Nc1cccc(C(F)(F)F)c1)c1cnccn1`, the inhibition is -10.5%. As for `O=C(Cc1ccc(Cl)c(Cl)c1)Nc1ccc(SC(F)F)cc1`, the figure is 88% (active). As to `Cc1ccc2nc(NC(=O)C3CCN(S(=O)(=O)c4ccc5c(c4)oc(=O)n5C)CC3)sc2c1`, the inhibition is 80.1% (active). As for `COCCOC(=O)C1=C(C)N=c2s/c(=C\c3cccs3)c(=O)n2C1c1cccs1` (configuration not stated), the figure is 4.98%; as for `C=CCSc1nnc(NC(=O)c2ccc(NC(C)=O)cc2)s1`, 6.97%; as for `COC(=O)CN1C(C)=Nc2ccc(Br)cc2C1c1ccccc1` (configuration not stated), -10.6%. For `CCOC(=O)C1=C(CN2CCc3ccccc32)NC(=O)NC1c1ccc(Cl)cc1` (configuration not stated), the inhibition is 85.1% (active). In the case of `CC[C@@H](C)[C@@H](C(=O)N1CCN(C(=O)OC(C)(C)C)CC1)n1cc(CCC(=O)O)nn1` it was -7.63%; in that of `CC(=O)Nc1ccc(/C=C/C(=O)c2ccccc2)cc1`, -42%; in that of `O=C1NC(Nc2nc3ccccc3s2)(C(F)(F)F)C(=O)N1C1CCCCC1` (configuration not stated), 78.6% (active). For `C=CCn1c(SCc2nnc(-c3ccccc3)o2)nnc1C(O)c1ccccc1` (configuration not stated), the inhibition was 14%. As for `S=c1[nH]nc(-c2cc(-c3ccsc3)n[nH]2)n1-c1ccccc1`, the figure is 0.59%. As for `COc1ccc(-c2csc(Nc3ccc(O)cc3)n2)cc1`, the figure is 18.9%; as for `Cc1ccc(C(=O)OC2CCCN(C)C2)cc1` (configuration not stated), 7.84%; as for `CCOc1[nH]n(-c2ccc(Cl)cc2)c(=O)c1C=Nc1ccc(O)cc1`, 73.4% (active). As for `CCOC(=O)CC(=O)CSc1nc(-c2ccccc2)cc(-c2ccc(Cl)cc2)c1C#N`, the figure is -3.89%; as for `Cc1ccc(Oc2cc(NC(=O)CCCn3nc(C)c([N+](=O)[O-])c3C)cc([N+](=O)[O-])c2)cc1`, 71.1% (active); as for `COc1ccc(N2CCC(CNC(=S)Nc3c(C)cccc3C)C2)cc1` (configuration not stated), 18.6%.

Regarding `Cc1cc2nc3c(=O)n(Cc4ccccc4)c(=O)[nH]c3nc2cc1N`, the inhibition was 3.92%. For `COc1cc(/C=N\NC(=O)CNC(=O)c2cccc([N+](=O)[O-])c2)ccc1O`, the inhibition is 8.27%. In the case of `CCc1c(C)nc2c(-c3ccccc3)c(C)nn2c1Nc1ccc(NC(C)=O)cc1` it was 17.3%. In the case of `CCOC(=O)c1[nH]c2c(c1C)C(=O)CC(c1ccc(N(C)C)cc1)C2` (configuration not stated) it was 9.42%; in that of `CCCN(CCC)c1ccc(C(O)c2nnc(-c3ccccc3)o2)cc1` (configuration not stated), 91.7% (active). In the case of `Cc1ccc(C(=O)C[n+]2cc(-c3ccccc3)n3c2CCCCC3)cc1` it was -15.7% and 24.3%; in that of `COCCN1C(=O)N[C@@H](c2ccccc2)C(C(=O)OC)=C1C`, -1.22%. As for `CCN1/C(=C/C(=S)Nc2ccccc2)Sc2ccccc21`, the inhibition is -10.3%.

On to `Cc1ccc(SCCC(=O)Nc2cc(C)on2)cc1`, for which the inhibition was 20.7%. In the case of `FC(F)(F)c1cc(-c2cccs2)nc(NCc2ccco2)n1` it was 52.2%; in that of `FC(F)(F)c1nc2ccccc2nc1N/N=C/c1ccc(Cl)cc1`, 70.3% (active).

Turning to `CCOC(=O)c1ccc2c(c1)nc(C)n2CC`, the inhibition is 3.33%. As for `O=C(Nc1nnc(SCc2ccc(Cl)cc2Cl)s1)C1COc2ccccc2O1` (configuration not stated), the figure is 71.3% (active); as for `Cn1c(=O)c2[nH]c(NCC3CCCO3)nc2n(-c2ccccc2)c1=O` (configuration not stated), 8.41%. As for `Clc1ccc(-c2cc(-c3ccccn3)on2)c(Cl)c1`, the figure is 63.3%; as for `O=C(NCCCc1ccccc1)C1CCC(CNc2c(N3CCCCC3)c(=O)c2=O)CC1` (configuration not stated), 0.92%; as for `CC(C)NC(=O)NNc1c(Cl)cncc1Cl`, 5.99%. As for `Cc1nc(SCC(=O)Nc2cc(C)on2)c2c3c(sc2n1)CCCC3`, the figure is 97.7% (active); as for `Cc1cc(C(=O)Cn2cnc3cc([N+](=O)[O-])ccc3c2=O)c(C)n1CC1CCCO1` (configuration not stated), -28%.

`CCCCCCNS(=O)(=O)c1ccccc1Br`: the inhibition was 16.4%. As for `COc1c(N2CCN(C(=S)Nc3ccccc3F)C(C)C2)c(F)cc2c(=O)c(C(=O)O)cn(C3CC3)c12` (configuration not stated), the figure is 2.97%; as for `Cc1nc2sc(C(=O)c3ccccc3)c(N)c2c2c1CCCC2`, 0.62%; as for `CC(C)(C)c1ccc(C(=O)NCCn2c(N)c(C#N)c3nc4ccccc4nc32)cc1`, 86.5% (active). As for `Fc1ccc(N2CCN(Cc3cnc(Oc4ccc(Br)cc4)s3)CC2)cc1`, the figure is 21%.

Take `CN(C(=O)Nc1ccc(Cl)cc1)n1cnc2ccccc2c1=O`: the inhibition was 20.1%. As for `COc1ccc(NC(=O)Nc2ccc3nsnc3c2)cc1`, the figure is 4.53%; as for `O=C(NC(=S)Nc1cccc2c(O)cccc12)c1cccc(Br)c1`, 32.1%; as for `Cc1ccc(O)c(NC(=S)NC(=O)COc2ccc(Br)cc2)c1`, 74.2% (active). In the case of `COc1ccc2[nH]c(C(=O)Nc3ccccc3Cl)cc2c1` it was 2.73%.

Turning to `CCCCCCCCCCCCN1C(=O)CSC1c1cccnc1` (configuration not stated), the inhibition was 28.5%. As for `COc1cc(N2C(=O)CC3(CCCC3)CC2=O)cc(OC)c1OC`, the figure is -7%. As for `CNc1nc(Nc2ccc(C)c(Cl)c2)nc(N)c1[N+](=O)[O-]`, the figure is 81.6% (active); as for `Cc1ccc(C(=O)N(CN2CCCC2=O)c2ccc(F)cc2)cc1`, -13.1%.

With `CC(C)C[C@H](CO)Nc1nc(N(C)c2cccc(Cl)c2)c2ncn(C(C)C)c2n1`, the inhibition was 21.8%. Turning to `C/C(Cc1ccccc1)=N\NC(=O)CNC(=O)c1ccc2c(c1)OCCO2`, the inhibition was 14.9%.

Turning to `Cc1cc(C(=O)NCCc2ccc(Cl)cc2)n(-c2ccccc2)n1`, the inhibition was 16.9%. Consider `CSc1sc(C(=O)NNC(=O)c2ccc(Cl)cc2)c2c1C=CCC2`, for which the inhibition was 0.19%.

As for `O=C(Nc1ccc(F)cc1)c1cc2c(s1)CCCC2`, the inhibition was 10.4%. As for `Cc1[nH]nc(-c2ccc(OCc3cnn(-c4ccccc4)c3)cc2O)c1Oc1ccc(Cl)cc1`, the figure is 51.5%. In the case of `C=CCNc1scc(-c2ccccc2)[n+]1CC=C` it was -28.4%. With `CSc1ccc(S(=O)(=O)Nc2cccc(F)c2)cc1`, the inhibition was 74.6% (active). Consider `O=C(NN1C(=O)C2C(C1=O)C1C=CC2C12CC2)c1ccccc1Cl` (configuration not stated), for which the inhibition was 3.92%. As for `C=CCC1(C#N)C(=S)NC(C)=C(C(=O)OCC)C1c1ccccc1` (configuration not stated), the figure is 8.99%; as for `N#Cc1ccccc1NC(=O)COc1c(Br)cc(Br)c2cccnc12`, 88.1% (active). As for `CCC(C)(C)NC(=O)C(c1ccc(O)cc1)N(C(=O)Cn1nnc2ccccc21)c1ccc(NC(C)=O)cc1` (configuration not stated), the figure is 4.95%; as for `CCN(CC)C(=O)Oc1ccc(Br)cc1C(=O)Nc1ccc(F)c(Cl)c1`, -9.25%.
